Measurements from the supplement of paper PMC9262897, “Low-cost anti-mycobacterial drug discovery using engineered E. coli” (Nature Communications, 2022).
Where a name gives a salt, the structure may show the parent alone. ± gives the standard deviation of the averaged measurements.

Experiments:
Experiment in all cases: growth (OD600 after 10 h); higher = more growth (less inhibition)
[1] = tested on: E. coli TESEC Alr+ wild-type control; conditions: compound 0.1 mM; raw OD600 reference: median of DMSO wells 0.241, cell-free background 0.041
Procedure: (§1)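 TESEC Mtb Alr E. coli, or the Alr+ wild-type control, in 384-well plates with Prestwick library compounds at 0.1 mM and 1% DMSO, across arabinose induction levels of 1E3 to 1E7 nM. Growth is read as OD600 after 10 h at 37 °C in triplicate biological replicates.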

[2] = tested on: E. coli TESEC Mtb Alr; conditions: compound 0.1 mM
Procedure: as §1

[3] = tested on: E. coli TESEC Mtb Asd; conditions: compound 0.1 mM
Procedure: (§2)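 TESEC E. coli strains in which the native enzyme is deleted and replaced by arabinose-inducible Mtb Asd, DapB, CysH or TrpD, each grown in its selective medium. Strains were screened against the Prestwick library at 0.1 mM and 1% DMSO in 384-well format at low and high arabinose induction. Growth is read as OD600 after 10 h in triplicate.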

[4] = tested on: E. coli TESEC Mtb DapB; conditions: compound 0.1 mM
Procedure: as §2

[5] = tested on: E. coli TESEC Alr+ wild-type control; conditions: compound 0.1 mM; raw OD600 reference: median of DMSO wells 0.49, cell-free background 0.052
Procedure: (§3)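 TESEC Mtb Alr E. coli (ΔaraC ΔtolC ΔentC Δalr ΔdadX, arabinose-inducible Mtb Alr) or the Alr+ wild-type control strain, grown in defined M9-fructose medium without D-alanine in 96-well plates with Prestwick library compounds at 0.1 mM and 1% DMSO. Low Alr induction is 0.1 µM arabinose and high induction is 10 mM arabinose.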

[6] = tested on: E. coli TESEC Mtb Alr; conditions: compound 0.1 mM; remark: listed apart in the source
Procedure: as §3

[7] = arabinose 1000 nM, raw OD600 reference: median of DMSO wells 0.294, cell-free background 0.041
[8] = arabinose 10000 nM, raw OD600 reference: median of DMSO wells 0.264, cell-free background 0.041
[9] = arabinose 100000 nM, raw OD600 reference: median of DMSO wells 0.201, cell-free background 0.041
[10] = arabinose 1000000 nM, raw OD600 reference: median of DMSO wells 0.193, cell-free background 0.041
[11] = arabinose 10000000 nM, raw OD600 reference: median of DMSO wells 0.146, cell-free background 0.041
[12] = arabinose induction (level): High, raw OD600 reference: median of DMSO wells 0.331, cell-free background 0.041
[13] = arabinose induction (level): Low, raw OD600 reference: median of DMSO wells 0.417, cell-free background 0.041
[14] = arabinose induction (level): High, raw OD600 reference: median of DMSO wells […], cell-free background 0.041
[15] = arabinose induction (level): Low, raw OD600 reference: median of DMSO wells 0.227, cell-free background 0.041
[16] = arabinose 100 nM, raw OD600 reference: median of DMSO wells 0.413, cell-free background 0.052
[17] = arabinose 10000000 nM, raw OD600 reference: median of DMSO wells […], cell-free background 0.052

Compound	growth [1]	growth [2, 7]	growth [2, 8]	growth [2, 9]	growth [2, 10]	growth [2, 11]	growth [3, 12]	growth [3, 13]	growth [4, 14]	growth [4, 15]	growth [5]	growth [6, 16]	growth [6, 17]
CC[C@@H]1C(=O)OC[C@@H]1Cc1cncn1C [Pilocarpine nitrate]	0.231 ± 0.0064	0.247 ± 0.037	0.244 ± 0.011	0.204 ± 0.032	0.18 ± 0.0025	0.145 ± 0.0063	0.222 ± 0.012	0.279 ± 0.044	0.199 ± 0.016	0.222 ± 0.023	0.674 ± 0.05	0.391 ± 0.0052	0.319 ± 0.044
O=C(O)c1cccnc1Nc1cccc(C(F)(F)F)c1 [Niflumic acid]	0.113 ± 0.0057	0.0693 ± 0.0078	0.0488 ± 0.00046	0.145 ± 0.002	0.06687 ± 0.00065	0.099 ± 0.0016	0.15 ± 0.022	0.16 ± 0.018	0.172 ± 0.0053	0.209 ± 0.022	0.206 ± 0.046	0.244 ± 0.066	0.0999 ± 0.0073
NCCc1ccc(O)c(O)c1 [Dopamine hydrochloride]	0.1987 ± 0.0012	0.27 ± 0.012	0.274 ± 0.0041	0.201 ± 0.021	0.197 ± 0.022	0.144 ± 0.009	0.335 ± 0.051	0.281 ± 0.036	0.174 ± 0.0035	0.202 ± 0.032	0.624 ± 0.051	0.4196 ± 0.0037	0.333 ± 0.0035
CC[C@H](C)[C@H](N)C1=N[C@H](C(=O)N[C@@H](CC(C)C)C(=O)N[C@H](CCC(=O)O)C(=O)N[C@H](C(=O)N[C@H]2CCCCNC(=O)[C@H](CC(N)=O)NC(=O)[C@@H](CC(=O)O)NC(=O)[C@H](Cc3cnc[nH]3)NC(=O)[C@@H](Cc3ccccc3)NC(=O)[C@H]([C@@H](C)CC)NC(=O)[C@@H](CCCN)NC2=O)[C@@H](C)CC)CS1 [Bacitracin]	0.306 ± 0.0084	0.324 ± 0.0095	0.252 ± 0.0038	0.387 ± 0.0099	0.176 ± 0.0086	0.214 ± 0.013	0.298 ± 0.05	0.269 ± 0.054	0.266 ± 0.033	0.243 ± 0.028	0.49 ± 0.073	0.421 ± 0.015	0.348 ± 0.028
C=Cc1c(C)c2cc3nc(cc4[nH]c(cc5nc(cc1[nH]2)C(C)=C5CCC(=O)O)c(CCC(=O)OC)c4C)[C@@]1(C)C3=CC=C(C(=O)OC)C1C(=O)OC.C=Cc1c(C)c2cc3nc(cc4[nH]c(cc5nc(cc1[nH]2)C(C)=C5CCC(=O)OC)c(CCC(=O)O)c4C)[C@@]1(C)C3=CC=C(C(=O)OC)C1C(=O)OC (stereo partly specified) [Verteporfin]	0.313 ± 0.011	0.356 ± 0.011	0.289 ± 0.0059	0.443 ± 0.0078	0.179 ± 0.0041	0.218 ± 0.0072	0.329 ± 0.016	0.432 ± 0.0089	0.211 ± 0.024	0.277 ± 0.043	0.5678 ± 0.0038	0.556 ± 0.057	0.439 ± 0.021
O=C1NCN(c2ccccc2)C12CCN(CCCC(c1ccc(F)cc1)c1ccc(F)cc1)CC2 [Fluspirilen]	0.0416 ± 0.0009	0.044 ± 0.0032	0.0402 ± 0.00092	0.0775 ± 0.0044	0.0438 ± 0.0018	0.0681 ± 0.0024	0.0816 ± 0.034	0.0703 ± 0.0098	0.167 ± 0.014	0.19 ± 0.021	0.055 ± 0.0016	0.0516 ± 0.00059	0.0605 ± 0.008
CC[N+](CC)(CC)CCOc1cccc(OCC[N+](CC)(CC)CC)c1OCC[N+](CC)(CC)CC [Gallamine triethiodide]	0.245 ± 0.011	0.308 ± 0.014	0.2806 ± 0.0014	0.233 ± 0.017	0.191 ± 0.0068	0.1674 ± 0.00091	0.233 ± 0.013	0.368 ± 0.033	0.19 ± 0.011	0.251 ± 0.037	0.475 ± 0.062	0.4196 ± 0.0011	0.372 ± 0.017
CC[C@]12CCCN3CCc4c(n(c5ccccc45)C(=O)C1)[C@@H]32 [Eburnamonine (-)]	0.182 ± 0.0061	0.238 ± 0.0081	0.257 ± 0.0031	0.144 ± 0.0086	0.124 ± 0.004	0.135 ± 0.0057	0.119 ± 0.0043	0.27 ± 0.095	0.176 ± 0.0063	0.176 ± 0.012	0.544 ± 0.059	0.393 ± 0.012	0.277 ± 0.015
CC(=O)NC[C@H]1CN(c2ccc(N3CCOCC3)c(F)c2)C(=O)O1 [Linezolid]	0.047 ± 0.0002	0.0465 ± 0.0021	0.0406 ± 0.00046	0.0473 ± 0.0018	0.0402 ± 0.00055	0.0474 ± 0.0016	0.072 ± 0.0052	0.0786 ± 0.0075	0.0899 ± 0.0032	0.0871 ± 0.0054	0.0669 ± 0.00098	0.135 ± 0.055	0.0531 ± 0.0013
O=C1CN(/N=C/c2ccc(-c3ccc([N+](=O)[O-])cc3)o2)C(=O)N1 [Dantrolene sodium salt]	0.2259 ± 0.00093	0.263 ± 0.0054	0.184 ± 0.003	0.143 ± 0.007	0.105 ± 0.0026	0.131 ± 0.0074	0.167 ± 0.014	0.258 ± 0.013	0.192 ± 0.016	0.231 ± 0.072	0.446 ± 0.023	0.319 ± 0.1	0.187 ± 0.033
CCCCC1C(=O)N(c2ccccc2)N(c2ccccc2)C1=O [Phenylbutazone]	0.17293 ± 0.00015	0.224 ± 0.0029	0.234 ± 0.023	0.124 ± 0.0055	0.0869 ± 0.0014	0.132 ± 0.0036	0.145 ± 0.0034	0.261 ± 0.083	0.141 ± 0.0096	0.152 ± 0.006	0.576 ± 0.075	0.399 ± 0.0095	0.283 ± 0.034
CN1CCN(CC(=O)N2c3ccccc3C(=O)Nc3cccnc32)CC1 [Pirenzepine dihydrochloride]	0.242 ± 0.0032	0.269 ± 0.049	0.268 ± 0.013	0.193 ± 0.0071	0.177 ± 0.0037	0.148 ± 0.0028	0.28 ± 0.051	0.418 ± 0.034	0.19 ± 0.013	0.253 ± 0.038	0.531 ± 0.061	0.4155 ± 0.0034	0.334 ± 0.019
